Experimental data as given in PubChem BioAssay (NCI).
Compounds without any hit were thinned out: in the full panel of roughly 83,000, 20% have a hit.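 How to read the values: 0–100, growth inhibition (40 = 60% inhibited); 0, no net growth; -100 to 0, cell death (-40 = 40% of starting cells died; -100 = all dead).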 A number with no mark means an inactive call. The calls were made as follows: active = growth percent below 10; inactive = the rest.

Each compound was assayed on OVCAR-5 ovarian (assay: NCI-60 one-dose screen, 48 h (100 = growth as untreated, 0 = no growth, -100 = all killed)). Details: 10 µM.

Compound	growth
CC(=O)OC(OC(C)=O)C1CCCO1 (stereo not drawn)	100%
O=C(O)c1ccnc(Br)c1	107%
c1ccc2c(N3CCCCC3)ncnc2c1	99.9%
COc1ccccc1N=Nc1c(O)ccc2cc(S(=O)(=O)O)ccc12	103%
N#Cc1c(N)sc(=S)c2c1CCCC2	108%
O=C(CCl)N1CCN(C/C=C/c2ccccc2)CC1	111%
C#CCSc1nnnn1-c1ccc(Br)c(C)c1	90%
C=CC[N+](C)(C)C	102%
Nc1ccc(N)c([N+](=O)[O-])c1	104%
O=C(Nc1cc(-c2ccccc2)[nH]n1)c1ccc(Cl)cc1	80.7%
CC(C)C(C#N)(C(C)C)C(C)C	108%
CCOC(=O)C(CCC(C)C)C(=O)OCC	107%
C=CCNC(=O)c1ccc(OC)cc1	103%
S=c1[nH]ccn1-c1ccccc1Cl	114%
NC(=S)N/N=C/c1ccc(N)cc1	108%
CCCCC(O)c1ccccc1 (stereo not drawn)	115%
CCOc1ccc(Br)cc1/C=N\N=C\c1cc(Br)ccc1OCC	107%
O=C1Cc2ccccc2C(=O)O1	106%
CC(C)CCOC(=O)c1ccccc1	105%

Compound	growth
COC(=O)c1ccc(C(C)C)cc1	103%
COc1cccc(/C=N/NC(=S)NC2CC3CCC2C3)c1O (stereo not drawn)	85.1%
CCOC(=O)C1OC1c1ccccc1 (stereo not drawn)	102%
C/C(=C\c1cc(Cl)ccc1OCC(=O)O)[N+](=O)[O-]	106%
CCN=c1cc2sc3cc(NCC)c(C)cc3nc-2cc1C	27.5%
Clc1ccc(-c2nnc(-c3cccc4ccccc34)o2)cc1	93.3%
COc1cc(OC)c2ccc(=O)oc2c1	90.3%
COc1ccc(Oc2c(I)cc(CC(NC(C)=O)C(=O)O)cc2I)cc1 (stereo not drawn)	91.7%
Cc1cc2ccccc2c(O)c1C#N	103%
CN(C)/N=C/c1ccccc1O	89.9%
Cc1cc(C(C)(C)C)cc(C)c1Br	105%
COc1cc(C2c3cc4c(cc3C3OC(=O)C2C3CO)OCO4)cc(OC)c1OC (stereo not drawn)	27.1%
CCCC1(c2ccccc2)NC(=O)NC1=O (stereo not drawn)	103%
CN(C)c1ccc(S(=O)(=O)O)cc1	93%
Clc1ccc(-c2n[nH]c3c2Cc2ccccc2-3)cc1Cl	111%
S=C1CCCCCN1	103%
CCCOC(=O)C(O)c1ccccc1 (stereo not drawn)	94.9%
O=S(=O)(O)c1ccc(O)c2ccccc12	98.7%
N/N=C(/Cc1ccccc1)NNC(N)=S	111%
